Results filed as inconclusive are left out. Active and inactive are the calls of the source. Calls come from the whole dose curve; as a rule, active = well fitted inhibition curve with a large enough effect; inconclusive = small, poorly fitted or top-dose-only effect; inactive = flat fitted curve, though single readings scatter.
test system: Dd2; assay: qHTS profiling for inhibitors of Plasmodium falciparum proliferation (AID 504749); note: nearly all actives have a fitted effect of over 60% in size;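 for activity, negative = inhibition: 0% = DMSO vehicle and full inhibition = artemisinin control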; conditions: P. falciparum in erythrocytes, SYBR Green DNA, 72 h; series mostly up to 28.7 µM; activity, negative = inhibition: at the top concentration
Method in brief: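 SYBR Green fluorescence (ex 485 nm, em 535 nm) reports parasite DNA after 72 h compound exposure of infected red cells at 0.3% parasitemia, 2.5% hematocrit; signal normalized to 0.29 uM artemisinin and vehicle wells.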
Potency is the fitted concentration of half-maximal effect.

Compound | activity, negative = inhibition | Potency
COc1ccc(OC)c(C(O)C(C)N)c1 (stereo not drawn) | -7.65% (inactive) | 
CCON=O | 6.23% (inactive) | 
CCCCCl | 9.46% (inactive) | 
COC([CH2][Hg])CNC(=O)c1ccccc1OCC(=O)O (stereo not drawn) | -0.766% (inactive) | 
CC(C)(O)C1C2OC(=O)C1C1(O)CC3OC34C(=O)OC2C14C (stereo not drawn) | -7.67% (inactive) | 
C[CH2][Hg][S]c1ccccc1C(=O)O |  | 2.24 µM (active)
O=C1C2CC=CCC2C(=O)N1SC(Cl)(Cl)Cl (stereo not drawn) | 0.832% (inactive) | 
N#CN | 10.5% (inactive) | 
O=C1CCCCC1CN1CCCCC1 (stereo not drawn) | -9.35% (inactive) | 
CN1C2CCC1CC(OC(c1ccccc1)c1ccc(Cl)cc1)C2 (stereo not drawn) |  | 10 µM (active)
COC1=CC=C2[C@H]3Cc4ccc(OC)c5c4[C@@]2(CCN3C)[C@H]1O5 | -21.3% [at 12.8 µM] (inactive) | 
S=C=S | 5.86% (inactive) | 
O=[N+]([O-])C(Br)(CO)CO | 2.67% (inactive) | 
COc1ccc2c3c1O[C@H]1C(=O)CC[C@H]4[C@@H](C2)N(C)CC[C@]314 | -0.713% (inactive) | 
CC(=O)O[C@H]1CC[C@H]2[C@@H]3CCC4=CC(=O)CCC4=C3C=C[C@]12C | -0.384% (inactive) | 
CCCCCCCCOC(=O)c1ccccc1C(=O)OCCCCCCCC | -23.4% (inactive) | 
O=C1CCO1 | 10.4% (inactive) | 
O=C(CS(=O)C(c1ccccc1)c1ccccc1)NO (stereo not drawn) | -6.95% (inactive) | 
C=CCN1CC[C@]23c4c5ccc(O)c4O[C@H]2[C@@H](O)C=C[C@H]3[C@H]1C5 | 2.45% (inactive) | 

Compound | activity, negative = inhibition | Potency
O=c1[nH]cc(N(CCCl)CCCl)c(=O)[nH]1 | -0.132% (inactive) | 
C/C(=C\c1csc(C)n1)[C@@H]1C[C@@H]2O[C@]2(C)CCC[C@H](C)[C@H](O)[C@@H](C)C(=O)C(C)(C)[C@@H](O)CC(=O)O1 |  | 0.0013 µM (active)
CCC(N)Cc1c[nH]c2ccccc12 (stereo not drawn) | -5.25% (inactive) | 
C#CC(C)(O)CC (stereo not drawn) | 0.898% (inactive) | 
CCCCNCC(O)c1ccc(O)cc1 (stereo not drawn) | 1.31% (inactive) | 
O[C@H]1[C@H]2[C@H](O)CCCN2C[C@H]1O | -4.08% (inactive) | 
C=CCN1CCC23c4c5ccc(O)c4O[C@H]2C(=O)CC[C@@]3(O)C1C5 (stereo partly drawn) | 4.37% (inactive) | 
CC(=O)OO | 4.27% (inactive) | 
CCCC(=O)OC(C(Cl)(Cl)Cl)P(=O)(OC)OC (stereo not drawn) | -15.6% (inactive) | 
[N-]=[N+]=CC(=O)OCC(N)C(=O)O (stereo not drawn) | -14.3% (inactive) | 
CC(C)CCON=O | -0.617% (inactive) | 
CC(C)(C)c1cc(O)ccc1O |  | 4.47 µM (active)
COCC(C)N(C(=O)CCl)c1c(C)csc1C (stereo not drawn) | -0.134% (inactive) | 
C[N+]1(C)CCCCC1COC(=O)C(O)(c1ccccc1)c1ccccc1 (stereo not drawn) | -7.67% (inactive) | 
CCC1(c2ccccc2)C(=O)NC(=O)NC1=O | 8.82% (inactive) | 
C[N+]1(C)C2CCC1CC(OC(=O)c1c[nH]c3ccccc13)C2 (stereo not drawn) | -7.99% (inactive) | 
O=S(=O)(O)c1cc(O)ccc1O | 13.4% [at 12.8 µM] (inactive) | 
FC(F)OC(F)(F)C(F)Cl (stereo not drawn) | 8.97% (inactive) | 
c1ccc2sc(SNC3CCCCC3)nc2c1 | -6.78% (inactive) | 
